Results: PubChem BioAssay (NCATS)
Inconclusive results are not listed. Activity calls are given as the source filed them. The call rests on the fitted dose curve; in most records, active means well fitted curve in the direction sought with a large enough effect; inconclusive means small, poorly fitted or top-dose-only effect, or another doubt; inactive means no such curve, though single readings can be large; an effect the other way counts as inactive or inconclusive.

Columns and labels:
[1] = molecular target: Cytochrome P450 2C9 (Homo sapiens) (UniProt P11712); assay: qHTS Assay for Inhibitors and Substrates of Cytochrome P450 2C9 (AID 883); settings: recombinant CYP2C9, luciferin-H luminescence, 60 min; series mostly up to 11.4 µM; further: on the % scale 0 is the no-effect control and ±100 the full control effect; nearly all actives have a fitted effect of over 60% in size
Summary of the method: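 A luminogenic readout tracked human CYP2C9 (10nM) converting deoxyluciferin (100uM, at KM) in 25mM KPO4 during 60 min at 37C with regenerated NADPH. Values normalized to 57uM sulphaphenazole as complete inhibition.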

[2] = molecular target: Cytochrome P450 3A4 (Homo sapiens) (UniProt P08684); assay: qHTS Assay for Inhibitors and Substrates of Cytochrome P450 3A4 (AID 884); settings: recombinant CYP3A4, Luciferin-PPXE luminescence; series mostly up to 57.1 µM; further: nearly all actives have a fitted effect of over 50% in size; further: potency means the concentration at half of the fitted maximal effect
Summary of the method: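 Luminescent readout of luciferin produced by CYP3A4 (20 nM) dealkylation of Luciferin-PPXE, 25 uM (its KM). NADPH-driven reaction ran 60 min at RT after 10 min compound preincubation; data scaled to 57 uM ketoconazole as 100% inhibition.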

[3] = molecular target: Cytochrome P450 3A4 (Homo sapiens) (UniProt P08684); assay: qHTS Assay for Activators of Cytochrome P450 3A4 (AID 885); settings: recombinant CYP3A4, Luciferin-PPXE luminescence, 60 min; series mostly up to 57.1 µM; further: nearly all actives have a fitted effect of over 65% in size
Summary of the method: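 Using 20nM recombinant human CYP3A4 in potassium phosphate (200mM), substrate Luciferin-PPXE at 25uM, luminescent luciferin detection followed a 60-min RT NADPH reaction; data scaled to 57 uM ketoconazole.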

[4] = molecular target: Cytochrome P450 2D6 (Homo sapiens) (UniProt P10635); assay: qHTS Assay for Inhibitors and Substrates of Cytochrome P450 2D6 (AID 891); settings: recombinant CYP2D6, luciferin-ME EGE luminescence; series mostly up to 11.4 µM;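 further: luciferin methyl ether substrate demethylated by CYP2D6 with NADPH regeneration; on the % scale 0 is the no-effect control and ±100 the full control effect; nearly all actives have a fitted effect of over 60% in size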
Summary of the method: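 Luminescent read-out of luciferin formed by 5 nM human CYP2D6 demethylating 30 uM Luciferin-ME EGE (Km level) over 60 min at room temperature after NADPH regeneration addition. Data normalized to full inhibition by 1.43 uM quinidine.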

[5] = molecular target: Luciferin 4-monooxygenase (Photinus pyralis) (UniProt P08659); assay: Biochemical firefly luciferase enzyme assay for NPC (AID 624030);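 further: purified P. pyralis luciferase at 10 nM with luciferin and ATP substrate; 0% = DMSO and -100% = full luciferase inhibition by PTC124 control; nearly all actives have a fitted effect of over 70% in size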; settings: purified P. pyralis luciferase, luminescence, 5 min; series mostly up to 58.6 µM
Summary of the method: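 Counter-screen for direct inhibition of the luciferase enzyme by approved-drug library compounds, run at 10 nM enzyme in 50 mM Tris acetate (final). Luminescence was read within 5 min of enzyme-buffer addition and normalized to PTC124 versus DMSO (0%).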

[6] = S16 Schwann cell viability assay (CellTiter-Glo assay) (AID 624031); settings: S16 rat Schwann cells viability, 24 h; series mostly up to 57.5 µM;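 further: cellular ATP luminescence as a viability measure; plate controls were DMSO-treated cells for no effect and cell-free wells for full effect; nearly all actives have a fitted effect of over 70% in size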
Summary of the method: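 Untransfected S16 rat Schwann cells; compound 24 h, 37 °C/5% CO2; CellTiter-Glo ATP luminescence. % activity vs no-cell wells and DMSO controls (0%); concentration-effect curves classed by r2, response magnitude, activity.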

CP260 = assay: qHTS profiling for inhibitors of Plasmodium falciparum proliferation (AID 504749);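 further: 0% = DMSO vehicle and full inhibition = artemisinin control; nearly all actives have a fitted effect of over 60% in size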; settings: P. falciparum in erythrocytes, SYBR Green DNA, 72 h; series mostly up to 28.7 µM
Summary of the method: (§1)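 Fluorescence of SYBR Green-bound parasite DNA, read at 485/535 nm, served as the growth measure. Infected erythrocytes were cultured with compound 72 h; artemisinin (0.29 uM) and DMSO wells defined the normalization range.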

DIV14 = assay: as above; settings: P. falciparum in erythrocytes, SYBR Green DNA, 72 h; series mostly up to 28.7 µM
Summary of the method: as §1

DIV17 = assay: as above; settings: P. falciparum in erythrocytes, SYBR Green DNA, 72 h; series mostly up to 28.7 µM
Summary of the method: as §1

ICS = assay: as above; settings: P. falciparum in erythrocytes, SYBR Green DNA, 72 h; series mostly up to 28.7 µM
Summary of the method: as §1

W2 = assay: as above; settings: P. falciparum in erythrocytes, SYBR Green DNA, 72 h; series mostly up to 28.7 µM
Summary of the method: as §1

[7] = molecular target: Cytochrome P450 2C19 (Homo sapiens) (UniProt P33261); assay: qHTS Assay for Inhibitors and Substrates of Cytochrome P450 2C19 (AID 899); settings: recombinant CYP2C19, luciferin-H EGE luminescence; series mostly up to 11.4 µM; further: on the % scale 0 is the no-effect control and ±100 the full control effect; nearly all actives have a fitted effect of over 60% in size
Summary of the method: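 NADPH-dependent conversion of Luciferin-H EGE (10uM, at KM) by 5nM enzyme in 50mM KPO4, 60 min at 37C following 10 min compound preincubation. Stopped with luciferin detection buffer; luminescence read after 20 min.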

[8] = molecular target: DNA dC->dU-editing enzyme APOBEC-3G (Homo sapiens) (UniProt Q9HC16); assay: qHTS for inhibitors of Vif-A3G interactions: Validation (AID 588379); settings: Vif-A3G protein interaction assay; series mostly up to 46.1 µM; further: 0% is about no effect
Summary of the method: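 Yellow fluorescence (Ex 488, Em 500-530) of Vif-coexpressing HeLa A3G-eYFP cells, scanned by Acumen cytometer, reports blocked A3G degradation. Cells plated at 700/well overnight at 37 deg C before compound addition, then a further overnight compound incubation at 37 deg C.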

Luciferin 4-monooxygenase (Photinus pyralis), sequence (P08659 whole entry, looked up): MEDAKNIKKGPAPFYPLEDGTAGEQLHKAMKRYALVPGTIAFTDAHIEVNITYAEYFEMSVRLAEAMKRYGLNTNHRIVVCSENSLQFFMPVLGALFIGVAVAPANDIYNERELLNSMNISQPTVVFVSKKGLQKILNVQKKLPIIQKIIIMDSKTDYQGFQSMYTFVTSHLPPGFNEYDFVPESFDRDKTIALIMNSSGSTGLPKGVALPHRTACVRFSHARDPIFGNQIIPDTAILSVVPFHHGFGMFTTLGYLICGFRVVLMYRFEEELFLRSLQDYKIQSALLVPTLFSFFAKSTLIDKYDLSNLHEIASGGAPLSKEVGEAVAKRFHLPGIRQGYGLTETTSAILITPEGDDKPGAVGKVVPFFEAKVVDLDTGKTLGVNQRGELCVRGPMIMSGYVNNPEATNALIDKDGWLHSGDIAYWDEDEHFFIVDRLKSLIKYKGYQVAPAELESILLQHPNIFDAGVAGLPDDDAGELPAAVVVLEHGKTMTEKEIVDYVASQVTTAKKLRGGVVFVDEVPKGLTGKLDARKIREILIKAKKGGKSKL
Cytochrome P450 3A4 (Homo sapiens), sequence (P08684 whole entry, looked up): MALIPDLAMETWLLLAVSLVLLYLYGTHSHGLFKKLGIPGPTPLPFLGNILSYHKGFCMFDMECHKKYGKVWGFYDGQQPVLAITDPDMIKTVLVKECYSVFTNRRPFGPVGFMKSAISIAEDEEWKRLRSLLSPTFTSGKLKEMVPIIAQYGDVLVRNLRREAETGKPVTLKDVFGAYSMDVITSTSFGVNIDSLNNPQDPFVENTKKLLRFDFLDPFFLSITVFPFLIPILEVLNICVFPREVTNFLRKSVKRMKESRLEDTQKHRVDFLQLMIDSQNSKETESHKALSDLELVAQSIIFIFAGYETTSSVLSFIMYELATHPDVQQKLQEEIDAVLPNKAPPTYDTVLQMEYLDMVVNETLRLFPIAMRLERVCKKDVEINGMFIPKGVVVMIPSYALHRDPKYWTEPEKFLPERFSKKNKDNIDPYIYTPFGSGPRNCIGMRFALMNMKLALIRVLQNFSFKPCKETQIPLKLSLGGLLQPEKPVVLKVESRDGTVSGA
DNA dC->dU-editing enzyme APOBEC-3G (Homo sapiens), sequence (Q9HC16 whole entry, looked up): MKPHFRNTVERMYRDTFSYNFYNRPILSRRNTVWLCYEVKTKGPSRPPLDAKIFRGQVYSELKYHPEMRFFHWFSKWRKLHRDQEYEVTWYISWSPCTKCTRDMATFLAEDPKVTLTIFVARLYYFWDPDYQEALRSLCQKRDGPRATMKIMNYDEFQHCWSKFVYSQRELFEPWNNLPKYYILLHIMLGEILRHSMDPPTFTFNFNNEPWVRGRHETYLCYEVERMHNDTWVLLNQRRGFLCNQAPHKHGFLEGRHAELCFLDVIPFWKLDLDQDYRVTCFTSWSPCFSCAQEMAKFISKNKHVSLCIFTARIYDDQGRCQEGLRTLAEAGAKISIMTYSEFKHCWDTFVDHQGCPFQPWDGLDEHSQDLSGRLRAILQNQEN
Cytochrome P450 2D6 (Homo sapiens), sequence (P10635 whole entry, looked up): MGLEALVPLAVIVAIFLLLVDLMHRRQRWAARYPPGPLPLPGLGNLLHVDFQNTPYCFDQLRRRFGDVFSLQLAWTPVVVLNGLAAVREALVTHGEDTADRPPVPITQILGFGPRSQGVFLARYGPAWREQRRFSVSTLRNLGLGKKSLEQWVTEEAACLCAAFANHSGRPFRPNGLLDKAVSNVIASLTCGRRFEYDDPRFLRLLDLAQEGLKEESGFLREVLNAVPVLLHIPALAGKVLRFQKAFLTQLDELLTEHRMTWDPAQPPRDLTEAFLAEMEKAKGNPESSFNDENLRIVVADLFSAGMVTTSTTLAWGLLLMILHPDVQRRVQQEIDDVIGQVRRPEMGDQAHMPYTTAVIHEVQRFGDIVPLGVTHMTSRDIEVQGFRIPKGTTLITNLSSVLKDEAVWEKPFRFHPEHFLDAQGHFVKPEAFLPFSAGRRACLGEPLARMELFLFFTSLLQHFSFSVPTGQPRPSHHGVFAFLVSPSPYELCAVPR
Cytochrome P450 2C19 (Homo sapiens), sequence (P33261 whole entry, looked up): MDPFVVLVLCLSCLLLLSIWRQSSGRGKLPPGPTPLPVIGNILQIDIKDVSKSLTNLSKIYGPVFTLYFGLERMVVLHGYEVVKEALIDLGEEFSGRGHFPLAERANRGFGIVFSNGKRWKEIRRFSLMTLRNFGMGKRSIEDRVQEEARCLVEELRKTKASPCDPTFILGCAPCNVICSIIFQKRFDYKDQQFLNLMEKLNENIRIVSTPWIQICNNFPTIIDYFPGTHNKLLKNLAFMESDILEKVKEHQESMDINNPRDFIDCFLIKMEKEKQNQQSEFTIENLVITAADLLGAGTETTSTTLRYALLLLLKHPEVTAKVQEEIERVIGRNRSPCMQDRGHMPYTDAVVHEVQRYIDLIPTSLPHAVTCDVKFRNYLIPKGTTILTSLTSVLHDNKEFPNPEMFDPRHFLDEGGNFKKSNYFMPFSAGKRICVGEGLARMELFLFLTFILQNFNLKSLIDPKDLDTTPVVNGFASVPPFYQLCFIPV
Cytochrome P450 2C9 (Homo sapiens), sequence (P11712 whole entry, looked up): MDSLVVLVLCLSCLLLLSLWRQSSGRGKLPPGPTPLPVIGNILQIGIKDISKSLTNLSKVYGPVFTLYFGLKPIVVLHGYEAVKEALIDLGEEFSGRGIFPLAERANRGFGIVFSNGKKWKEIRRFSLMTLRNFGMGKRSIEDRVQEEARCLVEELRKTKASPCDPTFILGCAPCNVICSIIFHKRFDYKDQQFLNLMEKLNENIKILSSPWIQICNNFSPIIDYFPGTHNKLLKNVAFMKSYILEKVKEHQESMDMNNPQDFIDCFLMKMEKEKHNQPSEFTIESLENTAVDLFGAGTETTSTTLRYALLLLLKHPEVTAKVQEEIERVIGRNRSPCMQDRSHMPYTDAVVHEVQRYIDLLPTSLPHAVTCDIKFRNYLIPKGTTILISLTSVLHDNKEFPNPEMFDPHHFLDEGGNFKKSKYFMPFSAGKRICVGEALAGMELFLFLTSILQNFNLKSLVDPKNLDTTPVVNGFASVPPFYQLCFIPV

CCCCCCC(=O)Cc1cc(OC)c(OC)cc1C=C(C(=O)OCC)C(=O)OCC
inactive: Potency [1] | activity change, positive = activation [3] -90.7% [at 11.4 µM] | Potency [4]
active: Potency [2] 3.16 µM

CC(=O)OCC(=O)[C@@]1(O)CCC2C3CCC4=CC(=O)CC[C@]4(C)C3=CC[C@@]21C (stereo partly drawn)
inactive: Potency [5] | Potency [6] | Potency (CP260) | Potency (DIV14) | Potency (DIV17) | Potency (ICS) | Potency (W2)

CNCC(=O)NC(CCCN=C(N)N)C(=O)NC(C(=O)NC(Cc1ccc(O)cc1)C(=O)NC(C(=O)NC(Cc1cnc[nH]1)C(=O)N1CCCC1C(=O)NC(C)C(=O)O)C(C)C)C(C)C (stereo not drawn)
inactive: Potency [5] | Potency [6] | Potency (CP260) | Potency (DIV14) | Potency (DIV17) | Potency (ICS) | Potency (W2)

CCCCCC(=O)c1cc(CC(C(=O)OC)C(=O)OC)cc2cc(OC)c(OC)cc12
inactive: activity change, positive = activation [3] -51.6% [at 11.4 µM] | Potency [4] | Potency [7]

CC(N)C(=O)NCC(=O)NC1CSSCC(C(=O)O)NC(=O)C(CO)NC(=O)C(C(C)O)NC(=O)C(Cc2ccccc2)NC(=O)C(C(C)O)NC(=O)C(CCCCN)NC(=O)C(Cc2c[nH]c3ccccc23)NC(=O)C(Cc2ccccc2)NC(=O)C(Cc2ccccc2)NC(=O)C(CC(N)=O)NC(=O)C(CCCCN)NC1=O (stereo not drawn)
inactive: Potency [5] | Potency [6] | Potency (CP260) | Potency (DIV14) | Potency (DIV17) | Potency (ICS) | Potency (W2)

COc1cccc2c1C(=O)CC(c1ccccc1)O2 (stereo not drawn)
inactive: Potency [2] | Potency [8]

O=C(O)c1cc2ccccc2[nH]1
inactive: Potency [2]

CC[C@H](/C=C/[C@@H](C)[C@H]1CC[C@H]2C3CC=C4C[C@@H](O)CC[C@]4(C)C3CC[C@]12C)C(C)C (stereo partly drawn)
inactive: Potency [2] | Potency [8]
